According to PubChem BioAssay (NCATS):
Records with an inconclusive call do not appear. Entries that show only a call come without a potency. Calls of active or inactive are those of the source. Unless noted, the call rests on the fitted dose curve; in most records, active means well fitted curve in the direction sought with a large enough effect; inconclusive means small, poorly fitted or top-dose-only effect, or another doubt; inactive means no such curve, though single readings can be large; an effect the other way counts as inactive or inconclusive.

Assays:
[1] = molecular target: Ferritin light chain (Equus caballus) (UniProt P02791); test: qHTS Validation Assay for Identification of Novel General Anesthetics (AID 2323); further: series mostly up to about 77 µM
Summary of the method: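 Competitive displacement of the profluorescent anesthetic 1-AMA (50% saturated, PBS) from 10 uM apoferritin, 10 min, room temperature. Activity is normalized 380/535 nm fluorescence; concentration-response fitted with a four-parameter Hill equation.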

[2] = molecular target: ATP-dependent DNA helicase Q1 (Homo sapiens) (UniProt P46063); test: qHTS Validation Assay for Inhibitors of RecQ-Like Dna Helicase 1 (RECQ1) (AID 2353)
Summary of the method: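 50 nM RECQ1T1 preincubated 15 min with compound in Tris pH 8.0 buffer with MgCl2, DTT, Tween-20 and 2.5 ug/ml poly(dI-dC); started with 200 nM TAMRA/BHQ-2 forked duplex and 2 mM ATP. Unwinding read as fluorescence (525/598 nm), two reads 2 h apart.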

[3] = molecular target: RecQ-like DNA helicase BLM (Homo sapiens) (UniProt P54132); test: qHTS Validation Assay for Inhibitors of Bloom's syndrome helicase (BLM) (AID 2364)
RecQ-like DNA helicase BLM (Homo sapiens), sequence (P54132 whole entry, looked up): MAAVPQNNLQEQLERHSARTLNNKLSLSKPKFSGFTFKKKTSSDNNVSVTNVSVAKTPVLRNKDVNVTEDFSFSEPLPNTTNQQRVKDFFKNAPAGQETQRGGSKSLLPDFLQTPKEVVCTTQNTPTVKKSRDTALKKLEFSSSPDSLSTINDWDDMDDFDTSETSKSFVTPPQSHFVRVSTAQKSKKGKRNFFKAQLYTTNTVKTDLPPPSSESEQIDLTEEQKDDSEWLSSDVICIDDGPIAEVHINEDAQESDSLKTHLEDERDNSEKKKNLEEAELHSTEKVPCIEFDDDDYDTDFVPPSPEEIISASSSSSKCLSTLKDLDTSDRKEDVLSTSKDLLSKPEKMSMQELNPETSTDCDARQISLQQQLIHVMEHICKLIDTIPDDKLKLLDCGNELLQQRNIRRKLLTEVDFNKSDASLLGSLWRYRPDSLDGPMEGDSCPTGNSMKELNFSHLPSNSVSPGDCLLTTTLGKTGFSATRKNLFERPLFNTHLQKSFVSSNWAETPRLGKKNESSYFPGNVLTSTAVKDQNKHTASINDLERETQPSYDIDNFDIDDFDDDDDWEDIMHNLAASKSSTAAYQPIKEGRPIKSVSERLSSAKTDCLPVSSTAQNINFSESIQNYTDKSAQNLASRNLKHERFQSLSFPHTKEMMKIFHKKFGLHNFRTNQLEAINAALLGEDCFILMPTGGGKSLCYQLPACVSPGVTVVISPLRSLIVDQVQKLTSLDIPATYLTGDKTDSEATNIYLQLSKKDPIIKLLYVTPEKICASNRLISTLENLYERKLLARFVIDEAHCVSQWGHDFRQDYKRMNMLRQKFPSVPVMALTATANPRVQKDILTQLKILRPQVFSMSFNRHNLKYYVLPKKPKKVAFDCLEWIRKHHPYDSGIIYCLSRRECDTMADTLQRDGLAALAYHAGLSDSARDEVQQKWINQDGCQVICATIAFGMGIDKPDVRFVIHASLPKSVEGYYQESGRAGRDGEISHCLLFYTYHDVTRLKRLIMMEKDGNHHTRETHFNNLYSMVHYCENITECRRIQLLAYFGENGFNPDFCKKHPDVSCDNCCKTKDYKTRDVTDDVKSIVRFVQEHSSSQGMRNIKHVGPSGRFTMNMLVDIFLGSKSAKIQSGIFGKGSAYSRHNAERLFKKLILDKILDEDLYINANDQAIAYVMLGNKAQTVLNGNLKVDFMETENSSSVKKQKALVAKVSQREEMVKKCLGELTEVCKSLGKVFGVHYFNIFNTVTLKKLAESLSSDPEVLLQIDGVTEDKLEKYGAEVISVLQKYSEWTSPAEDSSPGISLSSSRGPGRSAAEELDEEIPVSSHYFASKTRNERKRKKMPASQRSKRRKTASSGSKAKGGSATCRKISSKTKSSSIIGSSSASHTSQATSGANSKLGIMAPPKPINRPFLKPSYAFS
Summary of the method: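 50 nM BLM preincubated 15 min at room temperature with compound in pH 8.0 Tris buffer containing 2.5 ug/ml poly(dI-dC); started with 200 nM TAMRA/BHQ-2 forked duplex and 2 mM ATP (final). Unwinding read as TAMRA fluorescence increase, two reads 2 h apart.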

[4] = High Content Imaging Cell-Based qHTS for Inhibitors of the mTORC1 Signaling Pathway in MEF (Tsc2-/-, p53-/-) Cells (AID 2666);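 further: percent of cells scored positive for phospho-rpS6 Ser235/236 immunostaining by imaging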
Summary of the method: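 Phospho-rpS6 (Ser235/236) immunofluorescence, normalized and scored as % positive cells using rapamycin and DMSO controls, was read in empty-vector Tsc2-/-, p53-/- MEFs after 24 h compound exposure at 37 C; propidium iodide counted cells.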

[5] = High Content Imaging Cell-Based qHTS for Inhibitors of the mTORC1 Signaling Pathway in MEF Cells (AID 2667);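 further: Tsc2-/- p53-/- MEFs stably re-expressing wild-type Tsc2 exposed 24 h; series mostly up to about 38 µM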
Summary of the method: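 WT MEFs (Tsc2-/-, p53-/- re-expressing Tsc2), in DMEM + 10% FBS, were treated with compound for 24 h at 37 C. Cells were then fixed and stained for phospho-rpS6 Ser235/236 with propidium iodide as cell count. Values are % positive cells, with thresholds set against rapamycin-treated cells.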

[6] = Cytometry Cell-Based qHTS for Inhibitors of the mTORC1 Signaling Pathway in MEF cells (AID 2668);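 further: Tsc2-/- p53-/- mouse embryonic fibroblasts stably re-expressing wild-type Tsc2; percent cells positive for phospho-rpS6 Ser235/236 relative to propidium iodide stain; series mostly up to about 38 µM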
Summary of the method: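 Phospho-rpS6 (Ser235/236) immunofluorescence over PI signal, scored as % positive cells using thresholds from 7.5 nM rapamycin and DMSO wells, after 24 h compound exposure of WT-Tsc2-rescued Tsc2-/-, p53-/- MEFs. PI cell count recorded for viability.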

[7] = Validation screen for small molecules that induce DNA re-replication in MCF 10A normal breast cells (AID 463097); further: nearly all actives have a fitted effect of over 60% in size
Summary of the method: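 Read-out is Hoechst total nuclear intensity by fluorescence scanning imager, flagging increased high-DNA-content nuclei. Compounds were incubated with MCF 10A cells for 48 hr (37 C, 5% CO2) before 40 min staining.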

[8] = molecular target: Ubiquitin carboxyl-terminal hydrolase 2 (Homo sapiens) (UniProt O75604); test: qHTS Validation Assay for Inhibitors of Ubiquitin-specific Protease USP2a Using CHOP2 as the Reporter (AID 463106)
Summary of the method: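 USP2 core (10 nM final) was preincubated with compound 30 min at RT in pH 8.0 Tris/CaCl2/beta-ME/CHAPS buffer. Ub-CHOP2 and reporter substrate (25 nM final each) were then added, with fluorescence (Ex 485/Em 531) read after 60 min. Data were normalized to NEM full inhibition and fitted to concentration-response curves.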

[9] = molecular target: DNA polymerase III PolC-type (Bacillus subtilis (strain 168)) (UniProt P13267); test: qHTS Validation Assay for the Inhibitors of DNA Replication in Gram-Positive Bacteria (AID 485295);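 further: reconstituted holoenzyme with PolC plus beta clamp SSB and primase; PicoGreen fluorescence of double-stranded DNA made on primed circular M13 template; series mostly up to about 57 µM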
DNA polymerase III PolC-type (Bacillus subtilis (strain 168)), sequence (P13267 whole entry, looked up): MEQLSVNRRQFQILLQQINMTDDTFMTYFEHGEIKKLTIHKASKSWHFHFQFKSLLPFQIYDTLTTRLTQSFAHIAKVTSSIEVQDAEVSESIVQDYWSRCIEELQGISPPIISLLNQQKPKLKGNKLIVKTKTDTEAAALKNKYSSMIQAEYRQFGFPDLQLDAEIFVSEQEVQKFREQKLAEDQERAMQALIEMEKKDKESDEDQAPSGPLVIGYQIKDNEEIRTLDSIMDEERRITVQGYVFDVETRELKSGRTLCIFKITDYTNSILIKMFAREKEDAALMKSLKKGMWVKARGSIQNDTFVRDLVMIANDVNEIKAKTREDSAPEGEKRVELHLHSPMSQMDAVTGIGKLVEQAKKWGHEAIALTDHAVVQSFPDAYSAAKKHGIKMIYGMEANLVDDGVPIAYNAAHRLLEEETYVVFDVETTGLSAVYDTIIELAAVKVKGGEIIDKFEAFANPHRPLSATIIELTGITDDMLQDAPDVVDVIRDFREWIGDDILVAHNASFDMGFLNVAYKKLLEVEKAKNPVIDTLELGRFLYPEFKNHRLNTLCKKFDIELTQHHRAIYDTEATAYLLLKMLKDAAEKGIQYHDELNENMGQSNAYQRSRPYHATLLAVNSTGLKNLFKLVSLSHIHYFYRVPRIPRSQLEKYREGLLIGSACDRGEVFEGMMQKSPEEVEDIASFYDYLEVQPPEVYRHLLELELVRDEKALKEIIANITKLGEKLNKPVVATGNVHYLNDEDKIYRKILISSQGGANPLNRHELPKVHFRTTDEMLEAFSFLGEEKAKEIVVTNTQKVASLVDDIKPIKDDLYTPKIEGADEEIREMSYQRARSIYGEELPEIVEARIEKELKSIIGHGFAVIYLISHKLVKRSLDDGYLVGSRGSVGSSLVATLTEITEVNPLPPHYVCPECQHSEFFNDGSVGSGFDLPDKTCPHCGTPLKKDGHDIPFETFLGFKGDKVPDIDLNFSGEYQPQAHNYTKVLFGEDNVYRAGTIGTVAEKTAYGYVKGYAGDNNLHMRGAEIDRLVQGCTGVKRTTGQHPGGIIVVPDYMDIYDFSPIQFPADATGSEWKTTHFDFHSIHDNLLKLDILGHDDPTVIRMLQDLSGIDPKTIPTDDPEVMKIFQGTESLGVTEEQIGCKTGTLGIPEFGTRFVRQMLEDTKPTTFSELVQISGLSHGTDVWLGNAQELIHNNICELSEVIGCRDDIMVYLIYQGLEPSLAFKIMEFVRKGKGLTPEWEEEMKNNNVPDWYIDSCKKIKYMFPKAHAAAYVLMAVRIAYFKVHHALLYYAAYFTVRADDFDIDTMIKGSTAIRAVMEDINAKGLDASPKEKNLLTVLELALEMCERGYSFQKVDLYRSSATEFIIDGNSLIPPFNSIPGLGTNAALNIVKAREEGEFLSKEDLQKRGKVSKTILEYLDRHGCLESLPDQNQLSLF
Summary of the method: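 Double-stranded DNA product detected by PicoGreen fluorescence after EDTA quench. Compound incubated with B. subtilis holoenzyme (PolC, beta subunit, SSB, primase) before substrate addition; primed replication of M13Gori with dNTPs and NTPs at room temperature; DMSO defines 0% inhibition.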

[10] = molecular target: Tumor susceptibility gene 101 protein (Homo sapiens) (UniProt Q99816); test: qHTS Validation Assay for Iinhibitors of HIV-1 Budding by Blocking the Interaction of PTAP/TSG101 (AID 485342; calls by dose curve)
Tumor susceptibility gene 101 protein (Homo sapiens), sequence (Q99816 whole entry, looked up, the tested form may be a part): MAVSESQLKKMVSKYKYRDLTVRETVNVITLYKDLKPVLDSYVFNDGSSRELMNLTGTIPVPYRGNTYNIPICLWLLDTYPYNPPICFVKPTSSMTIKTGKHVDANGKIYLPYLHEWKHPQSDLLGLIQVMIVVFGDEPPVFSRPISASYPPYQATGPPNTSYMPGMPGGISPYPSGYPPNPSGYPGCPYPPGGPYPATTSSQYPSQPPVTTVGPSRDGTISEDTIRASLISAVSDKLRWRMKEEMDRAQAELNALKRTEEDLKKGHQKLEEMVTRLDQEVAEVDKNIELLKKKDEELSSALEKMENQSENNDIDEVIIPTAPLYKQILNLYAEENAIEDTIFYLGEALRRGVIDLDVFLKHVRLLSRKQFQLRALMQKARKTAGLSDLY
Summary of the method: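 Fluorescence polarization of 50 nM FITC-PTAP peptide bound to 10 uM Tsg101 binding domain was read after 20 min room-temperature incubation with compounds, in 10 mM HEPES pH 7.5, 0.15 M NaCl, 0.01% Tween 20.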

[11] = qHTS Validation Assay to Find Inhibitors of Chronic Active B-Cell Receptor Signaling (AID 485345; active means well fitted curve in the direction sought with a large enough effect in the main read-out, with a control signal flat, not every such curve was filed as active)
Summary of the method: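 TMD8 ABC-DLBCL cells stably carrying doxycycline-inducible IkappaBalpha–green luciferase fusion plus unfused red luciferase; compounds 46 uM to 3 nM, 4 h at 37C with doxycycline. Corrected green/red luminescence ratio normalized to 10 uM MG-132 and basal cell wells; curves fitted.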

[12] = molecular target: Beta-2 adrenergic receptor (Homo sapiens) (UniProt P07550); test: qHTS validation assay of beta-arrestin-biased ligands of beta2-adrenergic receptor (AID 485366)
Beta-2 adrenergic receptor (Homo sapiens), sequence (P07550 whole entry, looked up): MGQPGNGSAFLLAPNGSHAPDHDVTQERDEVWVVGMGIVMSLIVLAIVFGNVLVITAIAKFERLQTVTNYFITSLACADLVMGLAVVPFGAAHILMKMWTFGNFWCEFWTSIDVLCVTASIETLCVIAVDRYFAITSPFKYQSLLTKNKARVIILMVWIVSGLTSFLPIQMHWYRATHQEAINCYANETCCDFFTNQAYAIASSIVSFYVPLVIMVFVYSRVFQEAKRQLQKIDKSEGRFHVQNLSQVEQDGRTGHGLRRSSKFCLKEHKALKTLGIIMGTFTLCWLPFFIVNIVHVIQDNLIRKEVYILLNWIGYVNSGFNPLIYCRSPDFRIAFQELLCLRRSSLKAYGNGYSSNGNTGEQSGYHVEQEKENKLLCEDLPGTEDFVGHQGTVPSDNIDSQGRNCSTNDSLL
Summary of the method: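 Luminescence from a tTA-responsive luciferase, induced when recombinant beta-arrestin is recruited to recombinant beta2-AR, served as the agonism signal. Cells were exposed to compound for 18 hr at 37 degrees C; titrations spanned up to 46 microM.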

[13] = Quantitative high throughput screen for delayed death inhibitors of the malarial parasite plastid, 96 hour incubation (AID 488745); further: nearly all actives have a fitted effect of over 70% in size; further: potency means the concentration at half of the fitted maximal effect
Summary of the method: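 Growth of reporter-bearing P. falciparum in red cells is measured after 96 h with compound, covering two erythrocytic cycles. Luminescence from the integrated luciferase serves as the growth signal.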

[14] = Quantitative high throughput screen for delayed death inhibitors of the malarial parasite plastid, 48 hour incubation (AID 488752); further: nearly all actives have a fitted effect of over 65% in size; further: potency means the concentration at half of the fitted maximal effect
Summary of the method: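 One parasite generation (48 h, 37 C, 5% CO2) of luciferase-reporter P. falciparum in erythrocytes is run with test compound; decreased luminescence indicates inhibited growth.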

[15] = molecular target: Flap endonuclease 1 (Homo sapiens) (UniProt P39748); test: qHTS Validation Assay for the Inhibitors of Human Flap endonuclease 1 (FEN1) (AID 488816)
Flap endonuclease 1 (Homo sapiens), sequence (P39748 whole entry, looked up): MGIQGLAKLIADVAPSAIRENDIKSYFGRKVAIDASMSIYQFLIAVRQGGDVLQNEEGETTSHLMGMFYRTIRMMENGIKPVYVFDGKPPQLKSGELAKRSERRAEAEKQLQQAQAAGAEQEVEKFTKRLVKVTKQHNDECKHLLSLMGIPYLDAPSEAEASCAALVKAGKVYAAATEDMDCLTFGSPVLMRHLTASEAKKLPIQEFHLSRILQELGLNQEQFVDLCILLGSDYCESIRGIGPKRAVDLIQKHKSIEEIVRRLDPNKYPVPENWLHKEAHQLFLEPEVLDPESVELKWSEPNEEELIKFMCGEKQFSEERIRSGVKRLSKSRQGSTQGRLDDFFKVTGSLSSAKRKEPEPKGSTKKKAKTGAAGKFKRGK
Summary of the method: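 Human FEN1 (10 nM) preincubated 15 min at room temperature with compounds, then flap DNA substrate added at 50 nM final. Fluorescence read at 0 and 15 min; concentration-response fitted with four-parameter Hill equation.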

[16] = Cytometric Cell-Based qHTS for Inhibitors of the mTORC1 Signaling Pathway in MEF (Tsc2-/-, p53-/-) Cells (AID 2660);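 further: percent of cells above a phospho-rpS6 to PI ratio cutoff in each well; series mostly up to about 38 µM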
Summary of the method: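 Percent of cells positive for normalized phospho-S6 staining is reported, with the cutoff set from rapamycin (7.5 nM) versus DMSO wells. Tsc2-/-, p53-/- MEFs received compound for 24 hrs.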

[17] = molecular target: ATP-dependent 6-phosphofructokinase (Trypanosoma brucei brucei) (UniProt O15648); test: qHTS Validation Assay to Find Inhibitors of T. brucei phosphofructokinase (AID 485368); conditions: outcome: dose series up to 57.5 µM
ATP-dependent 6-phosphofructokinase (Trypanosoma brucei brucei), sequence (O15648 whole entry, looked up): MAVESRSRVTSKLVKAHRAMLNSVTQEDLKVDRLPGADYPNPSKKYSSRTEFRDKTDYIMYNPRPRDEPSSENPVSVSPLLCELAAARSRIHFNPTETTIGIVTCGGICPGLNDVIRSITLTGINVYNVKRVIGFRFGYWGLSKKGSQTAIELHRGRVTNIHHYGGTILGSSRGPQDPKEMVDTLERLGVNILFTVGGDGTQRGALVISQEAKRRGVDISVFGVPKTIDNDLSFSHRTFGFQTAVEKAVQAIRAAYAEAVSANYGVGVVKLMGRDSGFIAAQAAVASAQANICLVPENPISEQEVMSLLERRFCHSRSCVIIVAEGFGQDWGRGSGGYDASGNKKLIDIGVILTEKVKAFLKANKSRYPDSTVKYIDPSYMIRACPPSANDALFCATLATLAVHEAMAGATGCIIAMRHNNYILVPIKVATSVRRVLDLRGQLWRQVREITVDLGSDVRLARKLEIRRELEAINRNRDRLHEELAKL
Summary of the method: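 Activity was normalized between 1x (1.25 nM) PFK wells as no inhibition and enzyme-free wells as full inhibition, from luminescence after ADP-Glo detection of ADP made from 0.5 mM F6P and 0.1 mM ATP over 45 min.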

[18] = molecular target: Thioredoxin reductase 1, cytoplasmic (Rattus norvegicus) (UniProt O89049); test: qHTS Assay for Inhibitors of Mammalian Selenoprotein Thioredoxin Reductase 1 (TrxR1) (AID 488773); conditions: Potency: inhibition;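 further: drop in NADPH fluorescence over an 8 min run after selenite addition; series mostly up to about 57 µM; nearly all actives have a fitted effect of over 40% in size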
Thioredoxin reductase 1, cytoplasmic (Rattus norvegicus), sequence (O89049 whole entry, looked up): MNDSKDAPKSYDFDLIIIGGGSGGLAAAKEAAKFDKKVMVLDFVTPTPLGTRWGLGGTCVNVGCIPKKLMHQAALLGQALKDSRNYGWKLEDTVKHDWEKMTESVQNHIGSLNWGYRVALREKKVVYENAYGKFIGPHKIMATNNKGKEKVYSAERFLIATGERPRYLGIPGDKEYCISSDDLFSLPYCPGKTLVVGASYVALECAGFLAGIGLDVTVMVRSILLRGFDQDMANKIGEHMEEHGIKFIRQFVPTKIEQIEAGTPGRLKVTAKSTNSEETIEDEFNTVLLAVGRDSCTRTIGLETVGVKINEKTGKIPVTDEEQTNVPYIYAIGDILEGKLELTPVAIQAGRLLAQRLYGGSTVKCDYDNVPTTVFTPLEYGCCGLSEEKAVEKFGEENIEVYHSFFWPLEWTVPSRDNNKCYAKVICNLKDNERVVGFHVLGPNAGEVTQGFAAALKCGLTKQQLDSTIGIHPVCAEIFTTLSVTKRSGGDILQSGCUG
Summary of the method: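 Steps: enzyme (90 nM) plus NADPH (400 uM final), 5 min at ~22 deg C; compound added, 15 min; selenite (400 uM final) added; fluorescence followed for 8 min. Concentration-response curves derived from the normalized delta values.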

[19] = molecular target: Thioredoxin reductase 1, cytoplasmic (Rattus norvegicus) (UniProt O89049); test: qHTS Assay for Substrates of Mammalian Selenoprotein Thioredoxin Reductase 1 (TrxR1) (AID 488772);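 further: NADPH fluorescence in the first read after selenite addition and not the 8 min delta; series mostly up to about 57 µM; a drop in NADPH fluorescence below the no-compound background marks a TrxR1 substrate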
Summary of the method: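 Quantitative HTS in Tris-HCl buffer at pH 7.5 with EDTA and Tween-20, using rat TrxR1, 400 uM NADPH and 400 uM selenite (final). A fall in initial NADPH fluorescence relative to background marked substrate behaviour.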

[20] = qHTS Assay for Identification of Small Molecule Inducers of Hypoxia Response (AID 2120; active means well fitted curve in the direction sought with a large enough effect in the signal ratio, with a control signal flat, not every such curve was filed as active; the % refers to the signal ratio)
Summary of the method: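 Induction of beta-lactamase reporter activity was measured in CellSensor HRE-bla ME-180 cells after 17 h compound treatment at 37 degrees C, using CCF4 substrate and the 460nm/530nm emission ratio to derive AC50 values.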

| SMILES | outcome [1] | Potency [2] | Potency [3] | Potency [4] | Potency [5] | Potency [6] | Potency [7] | outcome [8] | Potency [9] | outcome [10] | Potency [11] | outcome [12] | Potency [13] | Potency [14] | Potency [15] | outcome [16] | outcome [17] | Potency [18] | outcome [19] | outcome [20] |
| --- | --- | --- | --- | --- | --- | --- | --- | --- | --- | --- | --- | --- | --- | --- | --- | --- | --- | --- | --- | --- |
| COC(=O)[C@@H](N)Cc1ccc(O)c(O)c1 | inactive | inactive | inactive | inactive | inactive | inactive | inactive | inactive | inactive | inactive | inactive | inactive | inactive | inactive | inactive |  |  |  |  |  |
| C(=C\c1ccccc1)/CN1CCN(C(c2ccccc2)c2ccccc2)CC1 | inactive | inactive | inactive | inactive | inactive | inactive |  | inactive | inactive | inactive | inactive | inactive | inactive | inactive | inactive | inactive |  |  |  |  |
| CN(C)C(=O)Oc1ccc[n+](C)c1 | inactive | inactive | inactive | inactive | inactive |  | inactive | inactive | inactive | inactive | inactive | inactive | inactive | inactive | inactive | inactive | inactive | inactive |  |  |
| CN(C)CC[C@@H](c1ccc(Br)cc1)c1ccccn1 | inactive | inactive | inactive | inactive | inactive | inactive | inactive | inactive | inactive | inactive | inactive | inactive | inactive | inactive | inactive | inactive |  | inactive | inactive |  |
| CN(C)C/C=C(/c1ccc(Br)cc1)c1cccnc1 | inactive | inactive | inactive | inactive | inactive |  | inactive |  | inactive | inactive | inactive | inactive |  | 13.1 µM (active) | inactive |  |  |  | inactive |  |
| O=c1[nH]c(=O)n([C@H]2C[C@H](O)[C@@H](CO)O2)cc1Br | inactive | inactive | inactive | inactive | inactive |  | inactive |  | inactive | inactive | inactive | inactive | inactive | inactive | inactive |  | inactive | inactive |  |  |
| O=C(O)CCCCCCCC(=O)O | inactive | inactive | inactive | inactive | inactive | inactive | inactive | inactive | inactive | inactive | inactive | inactive | inactive | inactive | inactive | inactive |  | inactive | inactive |  |
| CCCCOCCOCCOCc1cc2c(cc1CCC)OCO2 |  |  |  |  |  |  |  |  |  |  |  |  |  |  |  |  |  |  |  | inactive |
| CC(C(=O)O)c1ccc(CC2CCCC2=O)cc1 (configuration not stated) | inactive | inactive | inactive | inactive | inactive | inactive | inactive |  | inactive | inactive | inactive | inactive | inactive | inactive | inactive | inactive |  |  |  |  |
| C=CCc1ccccc1OCC(O)CNC(C)C (configuration not stated) | inactive | inactive | inactive | inactive | inactive | inactive | inactive | inactive | inactive | inactive | inactive |  |  | inactive | inactive |  |  | inactive | inactive |  |
| NC(=Nc1ccccc1)Nc1ccccc1 |  |  |  |  |  |  |  |  |  |  |  |  |  |  |  |  |  |  |  | inactive |
| CNCCCN1c2ccccc2CCc2ccccc21 | inactive | inactive | inactive | inactive |  |  | inactive | inactive | inactive | inactive | inactive |  |  |  |  | inactive |  | inactive | inactive |  |
| Cc1nc2ccccn2c(=O)c1CCN1CCC(C(=O)c2ccc(F)cc2)CC1 | inactive | inactive | inactive | inactive | inactive |  | inactive |  | inactive | inactive | inactive | inactive | inactive | inactive | inactive | inactive |  | inactive |  |  |
| CC(C)NNC(=O)c1ccncc1 | inactive | inactive | inactive | inactive | inactive | inactive | inactive | inactive | inactive | inactive | inactive | inactive |  | inactive | inactive | inactive |  |  | inactive |  |
| Cc1ccc(S(=O)(=O)NC(=O)NN2CCCCCC2)cc1 | inactive | inactive | inactive | inactive | inactive | inactive | inactive |  | inactive | inactive | inactive | inactive | inactive | inactive | inactive | inactive |  |  | inactive |  |
| FC(F)(F)c1ccccc1-n1ccnc1 | inactive | inactive | inactive | inactive | inactive |  | inactive | inactive | inactive | inactive | inactive | inactive |  | inactive | inactive |  |  | inactive |  |  |
| CCN1CCC[C@H]1CNC(=O)c1c(O)c(Cl)cc(Cl)c1OC | inactive | inactive | inactive | inactive | inactive |  | inactive | inactive | inactive | inactive | inactive | inactive | inactive | inactive | inactive | inactive |  | inactive | inactive |  |
| C[C@]12CCC(=O)C=C1CC[C@@H]1[C@@H]2C(=O)C[C@@]2(C)[C@H]1CC[C@]2(O)C(=O)CO | inactive | inactive | inactive | inactive | inactive | inactive | inactive | inactive | inactive | inactive |  | inactive | inactive | inactive | inactive |  | inactive |  | inactive |  |
| CC(C)[N+](C)(CCOC(=O)C1c2ccccc2Oc2ccccc21)C(C)C | inactive | inactive | inactive | inactive | inactive |  | inactive | inactive | inactive | inactive | inactive | inactive | 3.29 µM (active) | 4.65 µM (active) | inactive | inactive | inactive | inactive | inactive |  |
